# In all, about 39,000 compounds went through this assay and about 3,300 (8.5%) were called active. The full list was thinned out, with actives kept by preference.
# System: HepG2
# Experiment: cytotoxicity call (relative viability < 0.9)
# Conditions: 10 µM
row,SMILES,cytotoxicity call
1,C[C@H]1CCCCO[C@@H](CN(C)C(=O)NC2CCCCC2)[C@@H](C)CN([C@@H](C)CO)C(=O)c2cc(NS(=O)(=O)c3cccs3)ccc2O1,inactive
2,CCCCN1CNC(=S)NC1,active
3,COc1ccc(cc1)S(=O)(=O)N1CC[C@]2(CC1)CN([C@H](CO)c1c2c2ccc(cc2n1C)OC)C(=O)CN(C)C,active
4,C[C@H](CO)N1C[C@H](C)[C@H](CN(C)S(=O)(=O)c2ccc(Cl)cc2)Oc2ccc(NC(=O)Cn3cnnn3)cc2CC1=O,inactive
5,C[C@@H]1CN([C@H](C)CO)C(=O)c2c(c3ccccc3n2C)-c2ccccc2CO[C@H]1CN(C)C(=O)Nc1ccccc1C(F)(F)F,inactive
6,CS(=O)(=O)Nc1ccc2c(c1)[C@@H]1C[C@@H](CC(=O)NCc3ccc(-c4ccccc4)cc3)O[C@@H](CO)[C@@H]1O2,inactive
7,C[C@H](CO)N1C[C@H](C)[C@H](CN(C)C(=O)Nc2cccc3ccccc23)OCCCC[C@H](C)Oc2ccc(NS(=O)(=O)c3ccc(F)cc3)cc2C1=O,inactive
8,O=C(C[C@@H]1CC[C@H]2[C@@H](COC[C@@H](O)CN2C(=O)c2ccc3c(c2)OCO3)O1)NCCN1CCCCC1,active
9,C=CC1CN2CCC1CC2C(O)c1ccnc2ccc(OC)cc12.Cl (stereo not given),active
10,C[C@H](CO)N1C[C@H](C)[C@H](CN(C)S(=O)(=O)c2ccc(F)cc2)OCCCC[C@H](C)Oc2ccc(NS(=O)(=O)c3cn(C)cn3)cc2C1=O,inactive
11,C[C@@H]1CCCCO[C@H](CN(C)C(=O)Nc2ccc(C(F)(F)F)cc2)[C@@H](C)CN([C@@H](C)CO)C(=O)c2cc(NS(=O)(=O)c3ccc(F)cc3)ccc2O1,inactive
12,Cc1noc(C)c1S(=O)(=O)N(C)C[C@H]1Oc2ccc(NS(=O)(=O)c3ccc(F)cc3)cc2CC(=O)N([C@@H](C)CO)C[C@@H]1C,inactive
13,C[C@H](CO)N1C[C@H](C)[C@H](CN(C)S(C)(=O)=O)OCCCC[C@H](C)Oc2ccc(NS(C)(=O)=O)cc2C1=O,inactive
14,CCCC[C@@H](O)c1ccccc1,inactive
15,O=C(C[C@H]1C=C[C@@H](NC(=O)CN2CCOCC2)[C@H](CO)O1)NCc1cccc(F)c1,inactive
16,CCC1=NCCO1,inactive
17,CC(C)NC(=O)N(C)C[C@@H]1Oc2ccc(NC(=O)CCCN(C)C)cc2C(=O)N([C@H](C)CO)C[C@H]1C,inactive
18,C[C@@H]1CCCCO[C@H](CN(C)Cc2ccc(Cl)c(Cl)c2)[C@H](C)CN([C@@H](C)CO)C(=O)c2cc(NS(=O)(=O)c3ccccc3)ccc2O1,inactive
19,CC(O)C(=O)O.CCOc1ccc2nc3cc(N)ccc3c(N)c2c1,active
20,C[C@@H]1CN([C@@H](C)CO)C(=O)c2cc(NC(=O)Nc3cccc4ccccc34)ccc2O[C@H]1CN(C)C(=O)Nc1cccc2ccccc12,inactive
21,O=C(C[C@H]1CC[C@@H]2[C@H](COC[C@@H](O)CN2C(=O)Nc2cc(Cl)cc(Cl)c2)O1)N1CCOCC1,inactive
22,C[C@H]1CN([C@@H](C)CO)C(=O)Cc2cc(NC(=O)Nc3ccc(Cl)c(Cl)c3)ccc2O[C@H]1CN(C)S(=O)(=O)c1ccc(Cl)cc1,active
23,O=C(CCCCCCC(=O)Nc1ccc([C@H]2O[C@@H](CSc3ccccn3)C[C@H](c3ccccc3)O2)cc1)NO,inactive

row,SMILES,cytotoxicity call
1,C=CC[C@@H](CC(=O)N(CCO)Cc1ccccc1)C(=O)N[C@@H](COC(=O)[C@H](CC=C)CC(=O)OC(C)(C)C)Cc1c[nH]c2ccccc12,inactive
2,C[C@@H]1CN([C@H](C)CO)C(=O)Cc2cc(NC(=O)Cc3ccccc3)ccc2O[C@H]1CN(C)S(=O)(=O)c1ccc(F)cc1,inactive
3,C[C@@H]1CN([C@@H](C)CO)C(=O)Cc2cc(NC(=O)CCC(F)(F)F)ccc2O[C@@H]1CN(C)Cc1ccc(Cl)c(Cl)c1,active
4,COc1ccc(CCNC(=O)[C@@]2(Sc3ccc(C)cc3)CC(=O)N(Cc3ccccc3C(F)(F)F)[C@@H]2c2ccc(CO)cc2)cc1,inactive
5,C[C@H]1CN([C@@H](C)CO)C(=O)Cc2cc(NC(=O)Nc3ccc(F)cc3)ccc2O[C@H]1CN(C)Cc1ccc(C(=O)Nc2ccccc2N)cc1,active
6,COc1ccc(S(=O)(=O)N(C)C[C@H]2Oc3ccc(NC(=O)CCCN(C)C)cc3C(=O)N([C@@H](C)CO)C[C@@H]2C)cc1,inactive
7,COc1ccc(CN(C)C[C@H]2OCCCC[C@H](C)Oc3ccc(NC(=O)Nc4cccc5ccccc45)cc3C(=O)N([C@@H](C)CO)C[C@@H]2C)cc1,inactive
8,Cc1ccc(S(=O)(=O)N(C)C[C@@H]2Oc3ccc(NC(=O)CCCN(C)C)cc3C(=O)N([C@H](C)CO)C[C@@H]2C)cc1,inactive
9,O=C(O)COc1nn(Cc2ccccc2)c2ccccc12,inactive
10,C[C@H](CO)N1C[C@H](C)[C@H](CN(C)Cc2ccc(Cl)c(Cl)c2)Oc2ccc(NC(=O)NC3CCCCC3)cc2C1=O,inactive
11,O=C(CCCCCCC(=O)N/N=C/[C@@H](O)[C@H](O)[C@H](O)CO)NO,inactive
12,C[C@H]1CN([C@@H](C)CO)C(=O)Cc2cc(NC(=O)C3CCCCC3)ccc2O[C@H]1CN(C)C(=O)Nc1cccc2ccccc12,inactive
13,C[C@@H]1CCCCO[C@@H](CN(C)S(=O)(=O)c2ccc(F)cc2)[C@H](C)CN([C@@H](C)CO)C(=O)c2cc(NC(=O)NC3CCCCC3)ccc2O1,inactive
14,Cc1cc(C(=O)Nc2cccc3c2O[C@@H](CN(C)C(=O)Nc2ccc4c(c2)OCO4)[C@H](C)CN([C@H](C)CO)C3=O)n(C)n1,inactive
15,c1n[nH]cc1-c1cn[nH]c1,inactive
16,O=C1CN(S(=O)(=O)Cc2ccccc2)C[C@H]2[C@@H](c3ccc(C#Cc4ccc(F)cc4)cc3)[C@@H](CO)N12,inactive
17,Cc1ccc(S(=O)(=O)Nc2ccc3c(c2)C(=O)N([C@@H](C)CO)C[C@H](C)[C@H](CN(C)CC2CCCCC2)OCCCC[C@H](C)O3)cc1,inactive
18,C[C@@H]1CN([C@@H](C)CO)C(=O)c2cc(NS(=O)(=O)c3ccc(Cl)cc3)ccc2O[C@@H](C)CCCCO[C@H]1CN(C)Cc1ccc2c(c1)OCO2,active
19,O=C(Nc1ccc(C(F)(F)F)cc1)Nc1ccc2c(c1)[C@H]1C[C@@H](CC(=O)N3CCc4ccccc4C3)O[C@@H](CO)[C@H]1O2,inactive
20,Cc1ccc(S(=O)(=O)N(C)C[C@H]2Oc3cc(C#Cc4ccncc4)ccc3S(=O)(=O)N([C@H](C)CO)C[C@@H]2C)cc1,active
21,C[C@H]1CN([C@@H](C)CO)C(=O)c2cc(NC(=O)NC3CCCCC3)ccc2O[C@H]1CN(C)Cc1ccc(-c2ccccc2)cc1,inactive
22,C[C@H](CO)N1C[C@H](C)[C@H](CN(C)S(=O)(=O)c2ccc(Cl)cc2)OCCCC[C@H](C)Oc2ccc(NC(=O)CCC(F)(F)F)cc2C1=O,inactive

# — the antibiotic and cytotoxicity screens of Wong et al. (2023)
